Bioassay records from PubChem.
NPC1 prom act: NPC1 promoter activation; Huh7 NPC1 promoter luciferase reporter, 24 h; Potency, µM (series often up to 9.22 µM), usual class: activators; 320,000 compounds, 2.4% hits; further: nearly all actives have a fitted effect of over 60% in size
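Luciferase expression driven by the NPC1 promoter was measured in stably transfected Huh7 cells after a 24 h compound incubation, using a luciferase reagent and a luminescence read.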
Luc counter: counter-screen: inhibitors of Kinase-Glo firefly luciferase | Q27757 | Kinase-Glo luciferase, ATP luminescence, 8 min | Potency, µM (titrated, usually from 38.3 µM), actives largely listed as inhibitors | 200,000 compounds, 0.28% hits | AID 1379; further: nearly all actives have a fitted effect of over 60% in size
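Luminescence was the read-out, taken after 8-minute incubation at ambient temperature. Luciferase turned over luciferin with 10 uM ATP in imidazole pH 7.2 buffer containing KCl, MgCl2, Tween 20 and BSA.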
FLuc modulator: inhibits or activates purified firefly luciferase, miR-21 counter-screen; P08659; purified FLuc, Km substrates, luminescence inhibition; Potency, µM (top dose mostly 57.5 µM), usual class: inhibitors; 360,000 compounds, 6.9% hits; AID 588342; further: nearly all actives have a fitted effect of over 55% in size
Target sequence (P08659 whole entry, looked up): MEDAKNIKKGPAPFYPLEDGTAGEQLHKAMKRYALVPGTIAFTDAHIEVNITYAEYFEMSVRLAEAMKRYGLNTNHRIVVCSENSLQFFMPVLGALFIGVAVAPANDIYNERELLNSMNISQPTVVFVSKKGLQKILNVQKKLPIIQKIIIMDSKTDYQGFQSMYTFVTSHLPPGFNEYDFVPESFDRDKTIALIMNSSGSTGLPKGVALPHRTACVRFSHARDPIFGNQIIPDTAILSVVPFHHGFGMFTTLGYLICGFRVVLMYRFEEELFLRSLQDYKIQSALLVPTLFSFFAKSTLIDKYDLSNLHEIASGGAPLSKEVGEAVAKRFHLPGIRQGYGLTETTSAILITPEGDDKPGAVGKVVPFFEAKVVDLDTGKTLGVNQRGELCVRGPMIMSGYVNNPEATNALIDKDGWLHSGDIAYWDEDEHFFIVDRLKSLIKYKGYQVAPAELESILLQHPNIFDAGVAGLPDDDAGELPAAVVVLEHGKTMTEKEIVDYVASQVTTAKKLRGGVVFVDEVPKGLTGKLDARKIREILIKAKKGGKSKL
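Purified P. pyralis luciferase, 10 nM final, with Km-level 10 uM D-luciferin and 10 uM ATP in 50 mM Tris acetate pH 7.5, 10 mM Mg acetate, 0.01% Tween-20, 0.05% BSA; 6-point qHTS titration about 60 µM downward; luminescence read.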
ELG1 genotox: induces genotoxicity in HEK293T cells with luciferase-tagged ELG1. HEK293T ELG1-luciferase reporter, luminescence, 16 h. Potency, µM (highest dose often 46 µM), hits mostly activators. 330,000 compounds, 1.3% hits. AID 504466; further: nearly all actives have a fitted effect of over 60% in size
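Genotoxic stress is detected as increased luminescence from luciferase-tagged ELG1 in HEK293T cells, measured with ONE-Glo after a 16 hr treatment at 37 °C.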
Rab9 prom act: activates the Rab9 promoter; Huh7 Rab9 promoter-luciferase reporter, luminescence, 24 h; Potency, µM (top dose mostly 9.22 µM), hits mostly activators; 320,000 compounds, 2.8% hits; further: nearly all actives have a fitted effect of over 60% in size
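Luminescence read-out: Huh7 cells stably expressing Rab9-luciferase, treated 24 h with compound at 37 °C, then lysed with luciferase reagent for 10 min at ambient before reading.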
SMN2 splice enh: SMN2 splice variant enhancement. HEK293 SMN2-luciferase splicing reporter, luminescence, 30-36 h. Potency, µM (doses to about 46.1 µM), usual class: activators. 210,000 compounds, 2.8% hits. AID 1458; further: nearly all actives have a fitted effect of over 55% in size
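qHTS luciferase splicing reporter: luminescence rises when SMN2 exon 7 is included in transfected HEK293 cells. Compound exposure lasted 30-36 h at 37C, with 4.5 mM final sodium butyrate as control, followed by a ONE-Glo read.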
A number is an active result; – = inactive; ? = inconclusive; · = no result shown; [ ] = dose if it differs, or a comment. Sampled rows, rich in hits. Any-hit rate of the full collection: about 7.5%. The call rests on the fitted dose curve; in most records, active means well fitted curve in the direction sought with a large enough effect; inconclusive means small, poorly fitted or top-dose-only effect, or another doubt; inactive means no such curve, though single readings can be large; an effect the other way counts as inactive or inconclusive.

SMILES | NPC1 prom act | Luc counter | FLuc modulator | ELG1 genotox | Rab9 prom act | SMN2 splice enh
CCC1CN(C(=O)N2CCC(C(=O)NCc3ccc(OC)cc3OC)CC2)c2cc(C)ccc2O1 (centres undefined) | · | · | – | · | · | ·
N#Cc1c(-n2cccc2/C=N/O)sc2c1CCCC2 | – | – | – | – | – | –
CCOC(=O)CSc1nc2cc3c(cc2cc1C#N)OCO3 | ? | – | – | 23.1µM | – | 12.6µM
CN(C)c1ccc(C(O)Cc2nc3ccccc3n2C)cc1 (centres undefined) | ? | · | ? | 4.6µM | ? | ·
COC1CCC(C(=O)c2ccc3nc4c(cc3c2)CCCO4)CC1 (centres undefined) | · | – | · | · | · | 12.6µM
C(=N\Nc1ccccc1)/c1nc2ccccc2s1 | 3.5µM | · | 1.5µM | ? | 0.79µM | ·
O=C(N/N=C/c1cccc(O)c1)c1cc(-c2ccccc2)nc2ccccc12 | – | · | 11µM | – | – | ·
Cn1c(-c2ccccc2)cnc1SCC(=O)N1CCCc2ccccc21 | – | – | ? | – | – | –[1.84 µM]
O=C(NC1=NCCS1)c1cc(-c2cccnc2)nc2ccccc12 | – | – | ? | – | – | –
Cc1ccc(NC(=O)c2cnccn2)c(Br)c1 | ? | · | 21.3µM | ? | ? | ·
CC(C)CSC1=NSC2=NC(=O)/C(=C\c3ccccc3)C(=N)N12 | 3.2µM | – | 17µM | ? | 2.8µM | ?
O=C(N=Nc1c(O)[nH]c2ccccc12)c1cc(-c2ccc(F)cc2)n[nH]1 | – | – | – | – | – | –
COc1ccc(-c2nc3ccccc3o2)cc1NC(=O)c1cccnc1 | · | · | 10.7µM | · | · | –
CCOC(=O)c1noc2ncn(CC(=O)Nc3cccc(C(F)(F)F)c3)c(=O)c12 | · | · | – | · | · | ·
COc1ccc2c(c1)O/C(=C\c1ccco1)C2=O | 4.47µM | · | 0.601µM | ? | 3.98µM | ·
CN(CC(=O)O)Cc1oc(CO)cc(=O)c1O | · | –[7.66 µM] | · | · | · | –[9.22 µM]
Cc1cc2c3c(cccc3n1)C(=O)c1ccccc1-2 | · | – | · | · | · | –
CCc1ccc(NC(=O)CSc2nccn(-c3ccc4c(c3)OCCO4)c2=O)cc1 | – | · | ? | – | – | ·
COc1ccc(/C(N)=N/OC(=O)COc2ccccc2Cl)cc1 | – | – | 21µM | ? | – | ?
CCCCOc1ccc(C(=O)Nc2ccc(-c3nc4ccccc4s3)cc2C)cc1 | · | · | – | · | · | –
Cc1ccc(-c2onc3ccc(C=O)cc23)cc1 | ? | – | ? | 5.17µM | ? | ?
CN1CCc2c(sc(/N=C/c3c[nH]c4ccccc34)c2C(N)=O)C1 | – | · | ? | – | – | ·
COc1ccc(N/C(C)=C/C(=O)c2ccccc2)cc1 | ? | – | 3µM | ? | 2.8µM | 13µM
CCCCn1c(NCc2ccc(N(C)C)cc2)nc2ccccc21 | – | · | ? | – | – | –
O=C(Oc1ccc(-c2ccccc2)cc1)N1CCOCC1 | 2.8µM | – | 21µM | ? | 2µM | ?
SMILES | NPC1 prom act | Luc counter | FLuc modulator | ELG1 genotox | Rab9 prom act | SMN2 splice enh
CCN(CC)c1ccc(/C=N/Nc2ccc(C)cc2)c(O)c1 | – | – | ? | – | – | –
CCOC(=O)Cc1ccc(NC(=O)n2ncc3c(C)cccc32)cc1 | · | · | 5.4µM | · | · | –
CC(=O)Nc1cccc(-c2nc3ccccc3s2)c1 | ? | – | 9.5µM | ? | 2.2µM | 13µM
COc1ccc(OC)c(NC(=O)CCN2CCN(c3ccccc3OC)CC2)c1 | – | · | – | – | – | ·
COc1cccc(/C=C/C(=O)c2c(O)cc(C)oc2=O)c1O | – | – | ? | ? | – | –
COc1ccc(Cl)cc1NC(=O)CCn1nc(C)cc1C | · | · | – | · | · | ·
CCN1C(=NCCc2cccs2)N[C@@H](c2cccs2)C(C(=O)OC)=C1C | – | · | – | – | – | ·
O=C(CSc1nc2ncccc2[nH]1)Nc1ccc2c(c1)OCO2 | – | · | ? | – | – | ·
CCN1CCN(C(=O)c2ccc3c(c2)N(Cc2c(F)cccc2Cl)C(=O)c2ccccc2S3)CC1 | · | · | – | · | · | –
O=c1c2ccccc2oc2ccccc12 | · | – | · | · | · | ?
CCc1ccc(NC(=O)CSc2nc(-c3ccccc3)c(C#N)c(=O)[nH]2)cc1 | · | · | 11µM | · | · | ·
Cc1ccc2c(=O)c(C(=O)NCc3cccs3)c[nH]c2c1 | – | – | 16.9µM | – | ? | –
CCc1nc2sc3c(c2c(=O)o1)CCCC3 | – | – | ? | ? | – | –
Cn1c(-c2nnn(-c3ccc(F)cc3)n2)cc2ccccc21 | ? | · | 1.35µM | 5.17µM | 3.98µM | ·
Cc1ccccc1CCNC(=O)c1ccc2c(c1)nc1n2CCOC1 | · | · | 6µM | · | · | ·
O=C(NCc1ccccc1)c1cccc(COc2ccccc2Cl)c1 | 1.8µM | – | 15µM | ? | 1.8µM | 13µM
CC(/C=C/c1ccc(N(C)C)cc1)=N/N=C1/NC(=O)CC(C(=O)Nc2ccc(Cl)cc2)S1 (centres undefined) | – | – | 7.57µM | – | – | ?
COC(=O)c1ccccc1OCC(=O)NC1CCCCC1 | – | – | ? | 21µM | – | –
CN1CCN(C(=S)c2ccc(-c3cccc([N+](=O)[O-])c3)o2)CC1 | 2.2µM | · | 6.7µM | 10µM | 2.2µM | ·
COc1ccc(N2CCN(S(=O)(=O)CCNC(=O)C3CC3)CC2)cc1 | – | · | – | – | – | ·
O=C(NC1CCCCC1)c1ccc2c(c1)N(Cc1cccc(Cl)c1)C(=O)c1ccccc1S2(=O)=O | · | · | – | · | · | ·
COc1ccc(-n2cnc3cc(NCc4cccs4)ccc32)cc1 | ? | – | 15µM | – | – | –
O=C(CSc1nnc(-c2ccc(O)cc2)o1)Nc1ccccc1Br | 2.82µM | · | · | 10.3µM | 3.16µM | ·
Cc1ccoc1C(=O)Nc1ccc2ccccc2c1 | 1µM | · | 0.379µM | ? | 0.447µM | ·
COc1cc(CN2CCN(C(=O)c3ccc(-c4ccccc4)cc3)CC2)cc(OC)c1OC | – | – | 21µM | ? | – | ·
SMILES | NPC1 prom act | Luc counter | FLuc modulator | ELG1 genotox | Rab9 prom act | SMN2 splice enh
O=C(NCc1ccccc1Cl)c1cnc2sc(N3CCCCC3)nn2c1=O | · | · | – | · | · | ·
CCCN(CCC)CCNC(=O)Cn1cnc2sc(C)c(S(=O)(=O)N3CCN(c4ccccc4OC)CC3)c2c1=O | · | · | – | · | · | –
CNC(=O)c1ccc(Nc2nc(-c3ccccc3)nc3ccccc23)cc1 | – | · | ? | – | – | ·
Cc1ccsc1/C=N/NC(=O)c1nnn(-c2nonc2N)c1C(C)C | – | · | 17µM | – | – | ·
O=C(Nc1ccc(F)cc1F)C1CCCN(c2ncnc3c2nc2n3CCCCC2)C1 (centres undefined) | – | · | – | – | – | ·
CC(=O)NC(CC(=O)N(C)C1CCCCC1)c1ccccc1 (centres undefined) | – | · | – | – | – | ·
Fc1ccc(-c2nnc(CSc3nnc4ccccn34)o2)cc1 | ? | – | ? | ? | ? | ?
